Values joined by “and” are separate entries in the source; they are usually repeats but may differ in a detail not shown here. Equal values may be shown once. Compounds without any hit were thinned out: in the full panel of roughly 79,000, 15% have a hit. Rule as the data show it: active = growth inhibition above about 70%; inactive = the rest.
Assays:
[1] = NCI Yeast Anticancer Drug Screen. Data for the rad50 strain (AID 155);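 also: 0% = growth of vehicle-only cultures of the same strain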; conditions: S. cerevisiae rad50 strain growth inhibition, active compounds read high; at 50.0 µM unless noted
How it was run: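 Compounds were tested on a yeast strain with an engineered DNA damage repair alteration; the reported value is growth inhibition normalised to vehicle treatment.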

[2] = NCI Yeast Anticancer Drug Screen. Data for the mec2-1 strain (AID 157); conditions: S. cerevisiae mec2-1 strain, active compounds read high; at 50.0 µM unless noted
How it was run: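 Strain: mec2-1 (DNA repair/cell cycle alteration). Compound exposure, then growth measured; inhibition expressed relative to vehicle.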

[3] = NCI Yeast Anticancer Drug Screen. Data for the sgs1 mgt1 strain (AID 161);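 also: 0% = growth of cultures given vehicle only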; conditions: S. cerevisiae sgs1 mgt1 strain, active compounds read high; at 50.0 µM unless noted
How it was run: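 Genetically altered yeast, compound exposure, growth inhibition relative to vehicle.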

[4] = NCI Yeast Anticancer Drug Screen. Data for the cln2 rad14 strain (AID 165);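 also: 0% = growth equal to vehicle treated cultures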; conditions: S. cerevisiae cln2 rad14 strain, active compounds read high; at 50.0 µM unless noted
How it was run: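 Compounds are applied to the cln2 rad14 yeast strain, and growth is then compared with that of vehicle-treated cultures to give inhibition.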

[5] = NCI Yeast Anticancer Drug Screen. Data for the bub3 strain (AID 167); conditions: S. cerevisiae bub3 mutant strain, active compounds read high; at 50.0 µM unless noted
How it was run: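 Growth of a checkpoint-deficient yeast mutant is measured after compound exposure. Values represent inhibition relative to vehicle.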

[6] = NCI Yeast Anticancer Drug Screen. Data for the mlh1 rad18 strain (AID 175); conditions: S. cerevisiae mlh1 rad18 strain growth inhibition, active compounds read high; at 50.0 µM unless noted
How it was run: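 Read-out is yeast growth inhibition, calculated against vehicle-only controls. The compound was applied to a strain engineered with DNA damage repair alterations.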

Measured: growth inhibition

[N-]=[N+]=Nc1cccc(-c2n[nH]c(Cl)cc2=O)c1
inactive: [1] -19.9% | [2] -11.6% | [3] -38.6% | [4] 3.1% | [5] -10.9% | [6] -34%

CCOC(=O)c1ccc(N=C2S/C(=C\C(=S)Nc3ccccc3)N(c3ccccc3)C2=Nc2ccc(C(=O)OCC)cc2)cc1
inactive: [1] 14.3% | [2] 4.85% | [3] 12.4% | [4] 13.6% | [5] 19.2% | [6] 12.4%

O=C(CO)C(O)C(O)C(O)C(O)CO (centres undefined)
inactive: [1] 19.2% and -6.1% | [2] 4.7% and 1.6% | [3] 20.3% and 3.4% | [4] -1.1% and -1.05% | [5] 32.5% and -3.2% | [6] 20.9% and 5.8%

O=C(O)CCN1C(=O)CSC1=S
inactive: [1] 6.7% | [2] 2.15% | [3] -21.8% | [4] -2.4% | [5] 20.6% | [6] -5.7%

COc1ccc(Cl)c2c(=O)c3ccccc3[nH]c12
inactive: [1] -3.45% | [2] 7.65% | [3] 2.5% | [4] -35.1% | [5] -12.3% | [6] 12.8%

Nc1ncnc2c1c(-c1ccc(Cl)cc1)cn2-c1ccc(I)cc1
inactive: [1] 2.45% | [2] 2.45% | [3] -17.2% | [4] -7.4% | [5] -1.1% | [6] 7%

C[N+]1(C2C=CCC(c3ccccc3)C2[N+](=O)[O-])CCCC1 (centres undefined)
inactive: [1] 27.2% | [2] 9.95% | [3] 35.5% | [4] 15.2% | [5] -3.6% | [6] 10.9%

CC(=O)OC(OC(C)=O)c1ccccc1
inactive: [1] 24.2% | [2] 12.2% | [3] -3.4% | [4] 16% | [5] 5% | [6] 11.7%

C=C1c2nc3ccccc3n2C=C(c2ccccc2)N1c1ccc(OC)cc1
inactive: [1] -6.5% | [2] 15.3% | [3] -9.25% | [4] -5.85% | [5] 17.5% | [6] 7.05%

Cc1ccc(S(=O)(=O)N2C(=O)CCC2C(=O)O)cc1 (centres undefined)
inactive: [1] -0.95% | [2] -5.65% | [3] 10.6% | [4] -17.1% | [5] 2.2% | [6] 2.7%

C[N+]1(CCN=C=NC2CCCCC2)CCOCC1
inactive: [1] -11.9% | [2] 10.8% | [3] 16.9% | [4] -12.2% | [5] 17.9% | [6] 14.4%

O=S1(=O)C(c2ccccc2)=C1c1ccccc1
inactive: [1] -6.95% | [2] 6.55% | [3] 8.6% | [4] 24.6% | [5] -11.7% | [6] 17.6%

Cc1c(SC(Cl)(Cl)Cl)cc([N+](=O)[O-])c(N(C)C)c1[N+](=O)[O-]
inactive: [1] 13.5% | [2] 24.9% | [3] 34.6% | [4] -43.9% | [5] 6.45% | [6] 10%

CCN(CC)C(=S)SCC(=O)Nc1nc2c(s1)CCCC2
inactive: [1] -9.25% | [2] -1.25% | [3] -34.2% | [4] 3.75% | [5] 11.3% | [6] 6.9%

CN(CCNC(=O)C1CCCCC1C(=O)O)c1ccccc1 (centres undefined)
inactive: [1] 5% | [2] 22.3% | [3] 1% | [4] 0.15% | [5] 13.6% | [6] -10.2%

CNCCCn1c2ccccc2c2c3c(c(-c4ccsc4)cc21)C(=O)NC3=O
inactive: [1] -1.75% | [2] -8.7% | [3] -19.9% | [4] -4.3% | [5] -7.8% | [6] -40.5%

CCOC(=S)Nc1ccccc1[N+](=O)[O-]
inactive: [1] 8.05% | [2] -10.6% | [3] 0.05% | [4] -57.6% | [5] -23.6% | [6] -9.15%

CC(O)C1(O)CCCCC1 (centres undefined)
inactive: [1] -11.8% | [2] -1.95% | [3] -2.05% | [4] -29.6% | [5] -13.2% | [6] -14.8%

OCCN/N=C/c1ccncc1
inactive: [1] -4.35% | [2] -52.2% | [3] -20.2% | [4] 15.2% | [5] -14.3% | [6] 23.8%

OC(c1ccccc1)(c1ccccc1)C1/C(=C/c2ccccc2)C1Cc1ccccc1 (centres undefined)
inactive: [1] 4.85% | [2] 2.4% | [3] -7.9% | [4] -8.1% | [5] -3.75% | [6] 3%

COc1ccc2ncccc2c1[N+](=O)[O-]
inactive: [1] -5.55% | [2] -44.3% | [3] -5.8% | [4] -14.5% | [5] -23.4% | [6] -18.6%

Cc1ccc(C(=O)c2ccc([N+](=O)[O-])cc2)cc1
inactive: [1] -21.1% | [2] -20.4% | [3] -34.5% | [4] -50% | [5] 8.3% | [6] -41.1%

CC(=O)OC(C(=O)NNC(=O)OC(C)(C)C)c1ccccc1 (centres undefined)
inactive: [1] -35.6% | [2] -49.4% | [3] -38% | [4] -19.4% | [5] -13.4% | [6] -29.2%

O=C1c2ccccc2CCC1c1ccccc1 (centres undefined)
inactive: [1] -1.65% | [2] -0.7% | [3] -5.2% | [4] -1.05% | [5] -10.7% | [6] -23.4%

CCN(CCO)c1cccc(C)c1
inactive: [1] -12.2% | [2] -19.1% | [3] -12.5% | [4] 1.6% | [5] -17.4% | [6] -7.2%

CCN(CCO)C(=O)Nc1ccc(Cl)cc1
inactive: [1] -6.1% | [2] -31.6% | [3] 11.1% | [4] 8.6% | [5] 0.55% | [6] -7.65%

N#Cc1ccc(OC(=O)Nc2ccc(F)cc2)cc1
inactive: [1] -4.1% | [2] -14.2% | [3] 12.2% | [4] 18.6% | [5] 10.7% | [6] 8.8%

C=C1CC[C@](C)(O)[C@@]2(C)CC[C@H]3C(=C(C)C)C(=O)C[C@]3(C)C[C@H]12
inactive: [1] 12.1% | [2] 5.45% | [3] 10.2% | [4] 18.5% | [5] 1.7% | [6] 23.8%

COc1cccc2c1OC1(N3CCOCC3)CCCCC1C2C[N+](=O)[O-] (centres undefined)
inactive: [1] 6.8% | [2] -14% | [3] 12.3% | [4] 3.35% | [5] -7.9% | [6] -11.1%

CN(C)CCN(C)C(=O)C1CCCN1C(=O)OCc1ccccc1 (centres undefined)
inactive: [1] -44.6% | [2] -56% | [3] -53.8% | [4] 9.3% | [5] -37.6% | [6] -46.8%

C[C@]12CCC(=O)C=C1CC[C@H]1[C@@H]3CC[C@](O)(C(=O)CO)[C@@]3(C)CC(=O)[C@@]12SC(N)=O
inactive: [1] -4.6% | [2] 6.55% | [3] 3.9% | [4] 20.8% | [5] 6.1% | [6] -15.7%

CCOC(C)(Cc1ccccc1[N+](=O)[O-])OCC
inactive: [1] 11.4% | [2] 4.3% | [3] -4.05% | [4] 2.5% | [5] -3.6% | [6] 18.5%

CN=C1CC2c3cc(OC)c(OC)cc3CCN2C2=C1C(=O)CC(C)(C)C2 (centres undefined)
inactive: [1] 17.1% | [2] 18.5% | [3] 15.1% | [4] -19% | [5] 36.4% | [6] 16.6%

CC(=Nc1cccc(Cl)c1)c1ccncc1
inactive: [1] -44% | [2] -10.2% | [3] -24.6% | [4] -21.2% | [5] -6.05% | [6] -10.8%

OCCN(CCO)c1ncnc2c1sc(=S)n2-c1ccccc1
inactive: [1] -0.05% | [2] -32.3% | [3] 1.15% | [4] 7.9% | [5] -5.65% | [6] 7.5%

C[n+]1cn(-c2nc3ccccc3nc2[N-]S(=O)(=O)c2ccccc2)c2ccccc21
inactive: [1] -0.2% | [2] -5.7% | [3] -13.2% | [4] -18.4% | [5] -20.1% | [6] -38.5%

CN1CCN(C2c3ccccc3OC(C)(C)C2O)CC1 (centres undefined)
inactive: [1] -23.9% | [2] -14% | [3] -14.8% | [4] -25.8% | [5] -15.7% | [6] 8.8%

CC(=O)NNc1nc(C)c(C(/C=C/c2ccc(Cl)cc2)=N/NC(=O)C[N+](C)(C)C)s1
inactive: [1] 15.1% | [2] 7.25% | [3] 9.15% | [4] 21.8% | [5] 21.4% | [6] -0.25%

COc1ccc(C(c2cc3c(cc2O)OCO3)N2CCN(C(c3ccc(OC)c(OC)c3)c3cc4c(cc3O)OCO4)CC2)cc1OC (centres undefined)
inactive: [1] -3% | [2] 1.05% | [3] 1.6% | [4] 17.4% | [5] 2.2% | [6] -17.1%
